Laboratory results taken from PubChem BioAssay.
The source made the active and inactive calls.

Legend:
[1] = test system: Plasmodium falciparum Sir2 (PF13_0152, Sir2A); test: pfSir2 binders on small-molecule microarrays, primary screen, biochemical, small-molecule microarray, 635 nm fluorescence (AID 1098); details: small-molecule microarray binding, fluorescence 635 nm; higher = more signal;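 further: score merges spot fluorescence intensity with its signal-to-noise ratio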
[2] = small-molecule microarray binders of probe aDKK1, primary screen, biochemical, biotinylated probe, 635/667 nm fluorescence (AID 1099); details: higher = more signal;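 further: score merges 667nm spot fluorescence with signal to noise across triplicate slides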
[3] = small-molecule microarray binders of probe aCHRDL2, primary screen, biochemical, biotinylated probe, 635/667 nm fluorescence (AID 1100); details: higher = more signal
[4] = splicing luciferase reporter signal modulators, primary screen, spliceosome inhibition project, cell-based, HEK293, splice +/- reporter (AID 1101); details: luminescence, 24 h, higher = more signal, called active from +8 up or from −8 down;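 further: HEK293 cells carrying a splicing-competent luciferase reporter gene; test concentration not given here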
[5] = molecular target: Fibroblast growth factor 10 (Homo sapiens) (UniProt O15520); test: FGF10 binders on small-molecule microarrays, primary screen, biochemical, small-molecule microarray, 635 nm fluorescence (AID 1102); details: FGF10 binding, fluorescence 635 nm, higher = more signal
Chain of Fibroblast growth factor 10 (Homo sapiens) (O15520 whole entry, looked up): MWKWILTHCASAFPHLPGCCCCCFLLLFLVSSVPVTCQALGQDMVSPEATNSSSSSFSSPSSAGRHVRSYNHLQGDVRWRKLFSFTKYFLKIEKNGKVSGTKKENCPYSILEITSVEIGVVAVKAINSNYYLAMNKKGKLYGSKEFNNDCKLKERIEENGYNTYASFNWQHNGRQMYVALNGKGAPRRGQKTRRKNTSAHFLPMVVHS

[6] = test system: glycogen synthase kinase-3 (GSK3A per assay name; protocol says GSK3B); test: GSK3 binders on small-molecule microarrays, primary screen, biochemical, small-molecule microarray, 635 nm fluorescence, GSK3A (AID 1103); details: small-molecule microarray binding, fluorescence 635 nm; higher = more signal; further: the record names both GSK3A and GSK3B
[7] = molecular target: Epidermal growth factor receptor (Homo sapiens) (UniProt P00533); test: EGFR binders on small-molecule microarrays, primary screen, biochemical, small-molecule microarray, 635 nm fluorescence (AID 1104); details: EGFR binding, higher = more signal;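 further: score merges 667 nm emission intensity with spot signal to noise over triplicate slides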
Chain of Epidermal growth factor receptor (Homo sapiens) (P00533 whole entry, looked up): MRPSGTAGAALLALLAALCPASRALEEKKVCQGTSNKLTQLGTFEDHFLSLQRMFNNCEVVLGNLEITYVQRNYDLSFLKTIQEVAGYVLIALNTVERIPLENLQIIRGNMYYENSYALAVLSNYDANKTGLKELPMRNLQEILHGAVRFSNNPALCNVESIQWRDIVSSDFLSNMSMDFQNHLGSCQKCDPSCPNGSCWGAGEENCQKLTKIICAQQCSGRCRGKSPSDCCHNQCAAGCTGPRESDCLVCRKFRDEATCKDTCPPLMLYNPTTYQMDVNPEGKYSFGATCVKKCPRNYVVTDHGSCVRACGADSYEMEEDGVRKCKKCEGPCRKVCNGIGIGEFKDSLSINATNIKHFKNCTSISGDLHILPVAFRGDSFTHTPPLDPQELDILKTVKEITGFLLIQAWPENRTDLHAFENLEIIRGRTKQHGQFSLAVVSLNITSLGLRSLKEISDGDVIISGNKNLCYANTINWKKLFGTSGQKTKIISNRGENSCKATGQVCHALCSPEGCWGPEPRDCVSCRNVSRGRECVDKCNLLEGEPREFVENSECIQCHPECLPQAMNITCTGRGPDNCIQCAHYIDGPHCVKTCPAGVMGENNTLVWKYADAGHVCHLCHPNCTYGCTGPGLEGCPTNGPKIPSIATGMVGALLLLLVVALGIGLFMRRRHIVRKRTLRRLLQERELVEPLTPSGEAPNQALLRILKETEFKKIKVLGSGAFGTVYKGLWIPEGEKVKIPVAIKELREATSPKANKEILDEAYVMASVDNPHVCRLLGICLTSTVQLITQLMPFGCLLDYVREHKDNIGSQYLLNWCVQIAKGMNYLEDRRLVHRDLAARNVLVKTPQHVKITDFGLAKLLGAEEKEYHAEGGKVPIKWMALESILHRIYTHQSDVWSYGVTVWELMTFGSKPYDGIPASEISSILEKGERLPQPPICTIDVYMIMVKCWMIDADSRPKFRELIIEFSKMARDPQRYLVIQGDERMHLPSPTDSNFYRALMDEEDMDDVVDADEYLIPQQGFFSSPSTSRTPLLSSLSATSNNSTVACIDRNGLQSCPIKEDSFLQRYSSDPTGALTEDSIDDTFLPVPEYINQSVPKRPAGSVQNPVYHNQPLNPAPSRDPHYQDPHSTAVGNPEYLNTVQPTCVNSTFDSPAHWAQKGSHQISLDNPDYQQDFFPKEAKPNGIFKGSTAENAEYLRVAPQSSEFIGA

[8] = molecular target: Follistatin-related protein 3 (Homo sapiens) (UniProt O95633); test: FSTL3 binders on small-molecule microarrays, primary screen, biochemical, small-molecule microarray, 635 nm fluorescence (AID 1105); details: FSTL3 binding, higher = more signal;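 further: score merges emission near 667 nm and signal to noise per printed spot across three slides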
Chain of Follistatin-related protein 3 (Homo sapiens) (O95633 whole entry, looked up): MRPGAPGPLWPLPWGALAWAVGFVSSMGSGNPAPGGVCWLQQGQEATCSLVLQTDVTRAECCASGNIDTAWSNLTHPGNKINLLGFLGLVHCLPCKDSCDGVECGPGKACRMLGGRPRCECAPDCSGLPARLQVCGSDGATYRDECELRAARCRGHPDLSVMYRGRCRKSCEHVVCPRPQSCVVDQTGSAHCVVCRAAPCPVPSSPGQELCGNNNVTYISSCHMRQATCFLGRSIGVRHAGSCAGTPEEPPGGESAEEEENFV

[9] = molecular target: Dickkopf-related protein 1 (Homo sapiens) (UniProt O94907); test: DKK1 binders on small-molecule microarrays, primary screen, biochemical, small-molecule microarray, 635 nm fluorescence scan (AID 1106); details: DKK1 binding, higher = more signal;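 further: score merges emission near 667 nm with signal to noise over three replicate slides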
Chain of Dickkopf-related protein 1 (Homo sapiens) (O94907 whole entry, looked up): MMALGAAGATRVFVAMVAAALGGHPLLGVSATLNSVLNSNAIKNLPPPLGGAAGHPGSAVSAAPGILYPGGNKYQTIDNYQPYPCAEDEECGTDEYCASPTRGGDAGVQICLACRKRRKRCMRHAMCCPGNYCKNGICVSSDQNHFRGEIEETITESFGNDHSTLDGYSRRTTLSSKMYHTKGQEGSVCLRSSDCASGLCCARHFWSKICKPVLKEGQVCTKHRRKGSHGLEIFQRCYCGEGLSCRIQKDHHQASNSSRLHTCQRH

[10] = test system: Inhibin beta A chain (activin A); test: INHBA (activin A) binders on microarrays, primary screen, biochemical, small-molecule microarray, 635 nm fluorescence scan (AID 1107); details: small-molecule microarray binding, higher = more signal;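 further: mouse activin A protein probed at 4.33 µg/mL on printed slides; score merges bound-protein fluorescence near 667 nm with spot signal-to-noise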
[11] = test system: Human papillomavirus type 1a protein E7 (residues 44-93); test: HPV1a E7 fragment binders on microarrays, primary screen, biochemical, small-molecule microarray, residues 44-93, 635 nm fluorescence (AID 1108); details: small-molecule microarray binding, fluorescence 635 nm; higher = more signal;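 further: E7 fragment applied at 1 µg/mL in TBST for 1 h at 4 C; score combines spot fluorescence with its signal to noise ratio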
[12] = modulators of HCV replicon luciferase signal, primary screen, HCV replication inhibitor project, Huh7 cells, luciferase reporter (AID 1109); details: 48 h, higher = more signal;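 further: huh7 hepatoma cells harbouring a luciferase neomycin HCV replicon reporter; luciferase luminescence as measure of HCV replicon replication; test concentration not given here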
[13] = molecular target: Left-right determination factor 2 (Homo sapiens) (UniProt O00292); test: LEFTY2 binders on small-molecule microarrays, primary screen, biochemical, small-molecule microarray, 635 nm fluorescence scan (AID 1110); details: LEFTY2 binding, higher = more signal
Chain of Left-right determination factor 2 (Homo sapiens) (O00292 whole entry, looked up): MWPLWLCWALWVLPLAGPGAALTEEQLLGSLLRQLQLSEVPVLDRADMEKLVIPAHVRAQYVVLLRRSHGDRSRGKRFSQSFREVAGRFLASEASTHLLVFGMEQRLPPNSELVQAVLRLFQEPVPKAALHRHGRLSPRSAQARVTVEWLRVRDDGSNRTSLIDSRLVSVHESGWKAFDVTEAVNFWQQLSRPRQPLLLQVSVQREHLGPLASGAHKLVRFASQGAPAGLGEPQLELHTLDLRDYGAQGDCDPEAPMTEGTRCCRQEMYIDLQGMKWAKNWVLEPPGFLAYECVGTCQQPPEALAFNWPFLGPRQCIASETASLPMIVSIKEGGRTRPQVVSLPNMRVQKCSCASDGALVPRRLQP

[14] = molecular target: Calmodulin-1 (Homo sapiens) (UniProt P0DP23); test: CALM1 binders on microarrays, EGTA buffer, profiling panel, biochemical, small-molecule microarray, Cy5-labelled CALM1 (AID 1111); details: Cy5-CALM1 binding fluorescence, higher = more signal;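 further: labelled calmodulin applied in Tris saline Tween buffer holding calcium plus EGTA and DTT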
[15] = molecular target: Calmodulin-1 (Homo sapiens) (UniProt P0DP23); test: calcium-bound CALM1 binders on microarrays, profiling panel, artefact control for SMM control-protein annotation, biochemical, small-molecule microarray, Cy5-labelled CALM1, plus calcium (AID 1112); details: Cy5-CALM1 binding fluorescence, higher = more signal;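 further: score merges spot fluorescence with signal to noise from triplicate slides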
[16] = small-molecule microarray binders of probe aWnt5a, primary screen, biochemical, biotinylated probe, 635/667 nm fluorescence (AID 1113); details: higher = more signal;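 further: score merges 667 nm fluorescence intensity with signal-to-noise per printed feature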
[17] = small-molecule microarray binders of probe aShh, primary screen, biochemical, biotinylated probe, 635/667 nm fluorescence (AID 1114); details: higher = more signal;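 further: probe is biotin-labelled aShh protein from a stem cell growth factor screen; measures binding of labelled protein to compounds printed on the slide; score merges feature fluorescence at 667 nm with signal-to-noise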
[18] = small-molecule microarray binders of probe aNog, primary screen, biochemical, biotinylated probe, 635/667 nm fluorescence (AID 1115); details: higher = more signal;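 further: probe is biotinylated aNog protein used at 0.15 µg/mL for 1 h at 4 C; z-score combines 667 nm fluorescence of each spot with its signal to noise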
[19] = molecular target: Torsin-1A-interacting protein 1 (Homo sapiens) (UniProt Q5JTV8); test: LAP1 binders from COS7 cell lysate, primary screen, small-molecule microarray, 635/667 nm fluorescence (AID 1116); details: COS7-hLAP1 lysate binding, 635 nm fluorescence, higher = more signal
Chain of Torsin-1A-interacting protein 1 (Homo sapiens) (Q5JTV8 whole entry, looked up): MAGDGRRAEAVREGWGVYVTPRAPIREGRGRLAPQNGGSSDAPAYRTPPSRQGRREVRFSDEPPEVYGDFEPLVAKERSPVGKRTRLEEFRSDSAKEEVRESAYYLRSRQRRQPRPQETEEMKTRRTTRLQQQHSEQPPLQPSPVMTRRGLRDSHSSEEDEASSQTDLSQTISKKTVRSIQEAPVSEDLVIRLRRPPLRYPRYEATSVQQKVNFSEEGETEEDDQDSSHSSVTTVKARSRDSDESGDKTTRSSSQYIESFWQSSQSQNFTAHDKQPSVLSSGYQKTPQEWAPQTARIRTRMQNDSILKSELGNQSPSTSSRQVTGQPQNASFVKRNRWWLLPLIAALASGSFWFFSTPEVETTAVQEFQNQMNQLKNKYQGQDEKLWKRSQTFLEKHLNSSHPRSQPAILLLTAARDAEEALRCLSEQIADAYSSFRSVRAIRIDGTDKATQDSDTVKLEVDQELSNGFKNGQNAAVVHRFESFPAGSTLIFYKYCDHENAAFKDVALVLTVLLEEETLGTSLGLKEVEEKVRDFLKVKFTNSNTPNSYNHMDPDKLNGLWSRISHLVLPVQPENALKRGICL

[20] = molecular target: Alpha-bungarotoxin (Bungarus multicinctus) (UniProt P60615); test: alpha-bungarotoxin binders on microarray, profiling panel, artefact control for SMM control protein annotation, biochemical, small-molecule microarray, Alexa647 label, 635/667 nm fluorescence (AID 1117); details: alpha-BTX-A647 binding fluorescence, higher = more signal
Chain of Alpha-bungarotoxin (Bungarus multicinctus) (P60615 whole entry, looked up): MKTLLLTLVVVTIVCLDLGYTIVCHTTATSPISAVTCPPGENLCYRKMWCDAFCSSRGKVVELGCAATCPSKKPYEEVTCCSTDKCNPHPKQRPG

| Structure (SMILES) | composite z-score [1] | composite z-score [2] | composite z-score [3] | z-score [4] | composite z-score [5] | composite z-score [6] | composite z-score [7] | composite z-score [8] | composite z-score [9] | composite z-score [10] | composite z-score [11] | z-score [12] | composite z-score [13] | composite z-score [14] | composite z-score [15] | composite z-score [16] | composite z-score [17] | composite z-score [18] | composite z-score [19] | composite z-score [20] |
| --- | --- | --- | --- | --- | --- | --- | --- | --- | --- | --- | --- | --- | --- | --- | --- | --- | --- | --- | --- | --- |
| COCCOC(=O)N1C(=O)[C@@]2(c3cc(C#CC4=CCCCC4)ccc31)[C@H](C(N)=O)[C@H]1C(=O)O[C@H](c3ccccc3)[C@H](c3ccccc3)N1[C@@H]2c1ccc(O)cc1 | 1.61 | 0.0331 | 0.275 | -1.18 (inactive) | 1.15 | 0.96 | 0.586 | 0.829 | 0.318 | 0.787 | 1.13 | -1.76 | 0.959 | 1.16 | -0.308 | -0.107 | -0.0362 | -0.0956 | 0.923 | 1.51 |
| O=C1O[C@@H](c2ccccc2)[C@@H](c2ccccc2)N2[C@@H](c3ccc(OCCO)cc3)[C@]3(C(=O)Nc4ccc(C#CC5=CCCCC5)cc43)[C@@H](C(=O)N3CCCCCCC3)[C@H]12 | 1.66 | 2.71 | 1.43 | -0.447 (inactive) | 1.32 | 1.33 | 1.71 | 1.58 | 2.08 | 1.91 | 1.45 | -1.58 | 1.59 | 2.33 | 1.14 | 1.21 | 2.92 | 3.02 | 4.33 | 2.54 |
| C=C(CCCC)/C(=C/C[C@H](OC(C)=O)c1ccc(OCCO)cc1)c1cnc2ccccc2c1 | 0.641 | -0.182 | -0.0866 | 0.299 (inactive) | 0.672 | 0.209 | 0.384 | 1.12 | 0.446 | 1.53 | 1.43 | -2.43 | 0.52 | -0.185 | -0.378 | -0.101 | -0.0035 | -0.483 | 0.491 | 1.85 |
| C=CCNC(=O)[C@@H]1[C@H]2C(=O)O[C@H](c3ccccc3)[C@H](c3ccccc3)N2[C@H](c2ccc(OCCO)cc2)[C@@]12C(=O)N(C(=O)OCCOC)c1ccc(C#CCNC(N)=O)cc12 | 1.43 | 0.478 | 0.747 | 0.184 (inactive) | 0.704 | 0.549 | 0.555 | 0.898 | 0.554 | 1.2 | 0.79 | -0.635 | 0.735 | 0.597 | 0.386 | 0.0136 | 0.275 | -0.42 | 0.55 | 1.53 |
| C#CCN(C/C=C/c1ccccc1)[C@H](CO)c1ccccc1 | -0.222 | -0.583 | -0.506 | 0.985 (inactive) | 0.0797 | 0.0831 | -0.0239 | 0.598 | 0.358 | -0.283 | -0.414 | -1.74 | 0.171 | -0.653 | -0.472 | -0.0919 | -0.262 | -0.326 | -0.0349 | -0.0338 |
| C=CCC(OC(C)=O)[C@@H]1[C@@H](N(Cc2ccc(-c3cccc(C(F)(F)F)c3)o2)C(=O)c2cccc3ccccc23)c2cc(OCCCO)ccc2N1C(=O)Cc1ccc2ccccc2c1 (stereo not given in full) | 0.25 | 0.102 | 0.291 | -0.896 (inactive) | 0.0246 | -1.07 | -0.352 | 0.117 | -0.282 | 0.95 | -0.168 | 0.395 | -0.648 | 0.0134 | 0.242 | -0.0597 | 0.123 | -0.398 | 0.0212 | 0.794 |
| O=C1[C@@]23C=C(Br)[C@H](C[C@@H]2COC3)[C@]12CO2 | -1.5 | -0.183 | -0.188 | 1.91 (inactive) | -0.573 | -0.88 | -1.24 | -0.858 | -0.297 | 1.69 | -2.09 | -1.96 | -1.16 | -1.01 | -1.25 | 0.0388 | -0.234 | 0.0256 | -0.0722 | -1.5 |
| COC(=O)[C@@]1(Cc2ccccc2)[C@H]2c3cc(C(=O)N(C)C)n(CCc4c[nH]c5ccc(O)cc45)c3C[C@H]2CN1C(=O)c1ccccc1 | 0.0625 | 0.665 | 1.2 | -1.99 (inactive) | 0.288 | 0.435 | 0.121 | 0.594 | -0.0414 | 1.3 | 1.32 | -2.07 | -0.119 | 1.2 | 0.0493 | 0.0031 | -0.0146 | 0.843 | 1.48 | 0.194 |
| Cc1ccc(C2C3C(=O)CC4C(=O)N(c5ccccc5)C(=O)C4C3CN2S(=O)(=O)c2ccc(C)cc2)cc1 (stereo not given) | 0.0792 | 1.24 | 1.05 | 0.495 (inactive) | 0.924 | 0.816 | 0.381 | 0.773 | 0.112 | 0.385 | 0.808 | -0.418 | 0.0699 | 1.33 | 0.531 | 0.374 | 0.343 | -0.308 | 1.66 | 0.644 |
| CCOC(=O)C[C@H]1[C@H](OC(=O)c2ccc(C(=O)c3ccccc3)cc2)[C@@H](NC(=O)Cc2ccc(OC)cc2)c2cc(OCCCO)ccc2N1C(=O)c1ccc2ccccc2n1 | 0.31 | 0.05 | 0.161 | 0.409 (inactive) | 0.526 | 0.392 | 0.208 | 0.811 | 0.0905 | 0.468 | 0.998 | -0.873 | 0.816 | 0.985 | 0.336 | -0.131 | -0.0709 | -0.526 | 0.566 | 0.738 |
| [N-]=[N+]=NCc1ccccc1C[C@@]1(C(=O)NCC(O)CO)N=C(c2ccc(OCCCO)cc2)O[C@@H]1c1ccccc1 (stereo not given in full) | 0.048 | 1.15 | 1.22 | -0.195 (inactive) | -0.181 | -0.538 | -0.455 | -1.3 | -1.58 | 0.377 | 1.03 | -1.41 | -1.38 | 0.899 | 1.25 | -0.0285 | 0.156 | 0.723 | 1.01 | 0.183 |
